Data: the supplement of paper PMC11732987, “Enantioselective OTUD7B fragment discovery through chemoproteomics screening and high-throughput optimisation” (Communications Chemistry, 2025)

How the values were obtained:
Experiment in all cases: log2 ratio of Biotin-Ahx-Ub-VS probe labelling (fragment/DMSO); higher = less target engagement (more negative = stronger competition), active = hit call of the paper (q ≤ 0.05, log2 ratio ≤ -1)
Details in all cases: compound concentration: 200 uM; treatment time: 3 h
USP19 = target: T1, USP19 (UniProt O94966)
T1 sequence (whole entry): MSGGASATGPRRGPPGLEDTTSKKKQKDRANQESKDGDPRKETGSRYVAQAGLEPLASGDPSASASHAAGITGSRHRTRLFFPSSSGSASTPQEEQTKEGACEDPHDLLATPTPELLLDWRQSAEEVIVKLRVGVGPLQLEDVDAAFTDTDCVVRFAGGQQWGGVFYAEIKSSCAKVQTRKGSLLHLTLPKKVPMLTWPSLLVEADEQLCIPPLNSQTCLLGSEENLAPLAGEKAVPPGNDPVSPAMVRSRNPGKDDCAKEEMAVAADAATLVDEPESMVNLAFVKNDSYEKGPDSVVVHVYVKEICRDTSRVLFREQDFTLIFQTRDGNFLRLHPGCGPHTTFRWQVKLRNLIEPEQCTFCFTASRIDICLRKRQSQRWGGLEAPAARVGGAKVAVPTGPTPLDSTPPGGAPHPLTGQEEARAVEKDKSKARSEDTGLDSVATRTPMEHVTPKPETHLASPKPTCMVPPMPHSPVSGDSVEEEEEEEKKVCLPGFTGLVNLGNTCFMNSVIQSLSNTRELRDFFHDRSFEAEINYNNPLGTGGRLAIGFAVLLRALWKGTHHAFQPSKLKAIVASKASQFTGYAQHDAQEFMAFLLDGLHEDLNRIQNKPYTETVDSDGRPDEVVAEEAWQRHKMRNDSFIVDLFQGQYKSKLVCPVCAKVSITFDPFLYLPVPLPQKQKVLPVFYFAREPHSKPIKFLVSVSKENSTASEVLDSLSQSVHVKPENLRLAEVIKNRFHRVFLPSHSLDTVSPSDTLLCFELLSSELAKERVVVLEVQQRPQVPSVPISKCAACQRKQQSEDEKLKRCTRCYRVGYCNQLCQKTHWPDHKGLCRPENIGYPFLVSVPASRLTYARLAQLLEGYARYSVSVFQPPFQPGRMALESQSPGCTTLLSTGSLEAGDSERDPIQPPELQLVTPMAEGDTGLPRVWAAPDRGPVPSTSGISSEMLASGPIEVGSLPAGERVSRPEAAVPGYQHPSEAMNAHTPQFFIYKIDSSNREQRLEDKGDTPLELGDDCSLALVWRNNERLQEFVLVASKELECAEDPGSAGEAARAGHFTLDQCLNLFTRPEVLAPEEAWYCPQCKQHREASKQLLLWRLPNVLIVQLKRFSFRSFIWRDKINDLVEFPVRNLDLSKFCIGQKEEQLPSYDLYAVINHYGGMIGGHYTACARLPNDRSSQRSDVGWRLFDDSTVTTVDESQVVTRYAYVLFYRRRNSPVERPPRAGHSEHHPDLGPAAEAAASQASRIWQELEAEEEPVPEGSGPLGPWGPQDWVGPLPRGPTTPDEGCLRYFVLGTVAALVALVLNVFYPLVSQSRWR
Summary of the method: (§1)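 Fragment (200 µM) or vehicle was incubated for 3 h with triplicate HEK293T lysate samples of 495 µg, which were then treated with Biotin-Ahx-Ub-VS at 0.5 µM final for 1 h. Labelled DUBs were enriched on NeutrAvidin, digested with LysC and trypsin, and analysed by diaPASEF LC-MS/MS. Values are average log2 fragment/vehicle ratios from an unpaired t-test on global-median-normalised Spectronaut label-free quantities, using proteins with ≥2 unique peptides.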

USP24 = USP24 (UniProt Q9UPU5)
Summary of the method: as §1

USP25 = target: T2, USP25 (UniProt Q9UHP3)
T2 sequence (whole entry): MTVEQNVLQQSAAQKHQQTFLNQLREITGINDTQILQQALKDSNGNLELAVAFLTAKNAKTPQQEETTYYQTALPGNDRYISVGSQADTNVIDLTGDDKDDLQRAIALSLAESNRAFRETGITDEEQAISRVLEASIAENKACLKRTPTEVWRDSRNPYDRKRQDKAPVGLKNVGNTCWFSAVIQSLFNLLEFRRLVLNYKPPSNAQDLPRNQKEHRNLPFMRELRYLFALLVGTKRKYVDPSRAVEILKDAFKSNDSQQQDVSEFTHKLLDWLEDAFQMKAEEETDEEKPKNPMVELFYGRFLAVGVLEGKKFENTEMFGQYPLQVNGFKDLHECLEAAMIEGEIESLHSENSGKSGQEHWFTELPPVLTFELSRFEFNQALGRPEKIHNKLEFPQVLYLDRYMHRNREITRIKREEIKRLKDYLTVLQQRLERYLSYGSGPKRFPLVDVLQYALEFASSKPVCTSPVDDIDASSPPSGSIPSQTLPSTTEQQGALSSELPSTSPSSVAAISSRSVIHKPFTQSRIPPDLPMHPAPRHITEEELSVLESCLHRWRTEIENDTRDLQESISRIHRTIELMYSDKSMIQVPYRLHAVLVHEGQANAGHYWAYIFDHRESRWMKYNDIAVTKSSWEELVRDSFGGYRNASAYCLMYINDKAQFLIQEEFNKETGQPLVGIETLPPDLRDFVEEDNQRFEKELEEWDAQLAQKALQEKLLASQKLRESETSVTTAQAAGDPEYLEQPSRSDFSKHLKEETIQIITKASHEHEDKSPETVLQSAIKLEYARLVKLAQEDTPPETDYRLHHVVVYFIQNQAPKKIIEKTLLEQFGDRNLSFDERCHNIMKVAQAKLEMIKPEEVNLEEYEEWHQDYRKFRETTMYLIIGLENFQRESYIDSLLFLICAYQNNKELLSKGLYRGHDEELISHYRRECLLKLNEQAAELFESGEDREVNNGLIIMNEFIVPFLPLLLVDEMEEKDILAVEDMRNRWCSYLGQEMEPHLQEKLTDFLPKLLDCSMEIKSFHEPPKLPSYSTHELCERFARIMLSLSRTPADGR
Summary of the method: as §1

USP28 = target: T3, USP28 (UniProt Q96RU2)
T3 sequence (whole entry): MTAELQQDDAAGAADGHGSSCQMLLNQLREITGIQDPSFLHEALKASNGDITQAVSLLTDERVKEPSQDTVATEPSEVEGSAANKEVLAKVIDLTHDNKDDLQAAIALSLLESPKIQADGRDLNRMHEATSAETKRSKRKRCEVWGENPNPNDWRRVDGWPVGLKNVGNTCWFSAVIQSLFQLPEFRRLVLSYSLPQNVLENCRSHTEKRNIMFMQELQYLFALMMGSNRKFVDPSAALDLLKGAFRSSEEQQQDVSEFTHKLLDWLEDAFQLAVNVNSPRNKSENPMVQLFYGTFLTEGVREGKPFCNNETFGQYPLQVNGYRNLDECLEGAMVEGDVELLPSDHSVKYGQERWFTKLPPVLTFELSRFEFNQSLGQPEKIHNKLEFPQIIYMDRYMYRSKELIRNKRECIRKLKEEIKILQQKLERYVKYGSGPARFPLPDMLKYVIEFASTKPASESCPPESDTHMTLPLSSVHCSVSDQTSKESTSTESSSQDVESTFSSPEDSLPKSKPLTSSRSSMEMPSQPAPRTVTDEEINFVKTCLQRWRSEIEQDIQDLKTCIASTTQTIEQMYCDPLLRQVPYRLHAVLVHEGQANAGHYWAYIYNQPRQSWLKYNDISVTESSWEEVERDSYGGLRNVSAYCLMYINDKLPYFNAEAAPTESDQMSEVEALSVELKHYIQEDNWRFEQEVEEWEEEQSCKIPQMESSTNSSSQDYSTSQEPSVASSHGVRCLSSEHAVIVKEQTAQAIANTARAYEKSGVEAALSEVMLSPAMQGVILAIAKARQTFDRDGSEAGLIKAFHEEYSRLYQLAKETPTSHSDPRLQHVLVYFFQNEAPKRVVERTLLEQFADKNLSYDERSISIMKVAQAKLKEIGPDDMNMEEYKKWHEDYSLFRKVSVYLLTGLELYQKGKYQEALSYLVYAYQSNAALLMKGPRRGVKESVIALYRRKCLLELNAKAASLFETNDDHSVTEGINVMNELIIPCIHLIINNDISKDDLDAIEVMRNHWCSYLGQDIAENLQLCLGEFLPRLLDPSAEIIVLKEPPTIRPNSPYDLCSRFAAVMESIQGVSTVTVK
Summary of the method: as §1

Measured: log2 ratio of Biotin-Ahx-Ub-VS probe labelling

Chain of USP24 (Q9UPU5 whole entry): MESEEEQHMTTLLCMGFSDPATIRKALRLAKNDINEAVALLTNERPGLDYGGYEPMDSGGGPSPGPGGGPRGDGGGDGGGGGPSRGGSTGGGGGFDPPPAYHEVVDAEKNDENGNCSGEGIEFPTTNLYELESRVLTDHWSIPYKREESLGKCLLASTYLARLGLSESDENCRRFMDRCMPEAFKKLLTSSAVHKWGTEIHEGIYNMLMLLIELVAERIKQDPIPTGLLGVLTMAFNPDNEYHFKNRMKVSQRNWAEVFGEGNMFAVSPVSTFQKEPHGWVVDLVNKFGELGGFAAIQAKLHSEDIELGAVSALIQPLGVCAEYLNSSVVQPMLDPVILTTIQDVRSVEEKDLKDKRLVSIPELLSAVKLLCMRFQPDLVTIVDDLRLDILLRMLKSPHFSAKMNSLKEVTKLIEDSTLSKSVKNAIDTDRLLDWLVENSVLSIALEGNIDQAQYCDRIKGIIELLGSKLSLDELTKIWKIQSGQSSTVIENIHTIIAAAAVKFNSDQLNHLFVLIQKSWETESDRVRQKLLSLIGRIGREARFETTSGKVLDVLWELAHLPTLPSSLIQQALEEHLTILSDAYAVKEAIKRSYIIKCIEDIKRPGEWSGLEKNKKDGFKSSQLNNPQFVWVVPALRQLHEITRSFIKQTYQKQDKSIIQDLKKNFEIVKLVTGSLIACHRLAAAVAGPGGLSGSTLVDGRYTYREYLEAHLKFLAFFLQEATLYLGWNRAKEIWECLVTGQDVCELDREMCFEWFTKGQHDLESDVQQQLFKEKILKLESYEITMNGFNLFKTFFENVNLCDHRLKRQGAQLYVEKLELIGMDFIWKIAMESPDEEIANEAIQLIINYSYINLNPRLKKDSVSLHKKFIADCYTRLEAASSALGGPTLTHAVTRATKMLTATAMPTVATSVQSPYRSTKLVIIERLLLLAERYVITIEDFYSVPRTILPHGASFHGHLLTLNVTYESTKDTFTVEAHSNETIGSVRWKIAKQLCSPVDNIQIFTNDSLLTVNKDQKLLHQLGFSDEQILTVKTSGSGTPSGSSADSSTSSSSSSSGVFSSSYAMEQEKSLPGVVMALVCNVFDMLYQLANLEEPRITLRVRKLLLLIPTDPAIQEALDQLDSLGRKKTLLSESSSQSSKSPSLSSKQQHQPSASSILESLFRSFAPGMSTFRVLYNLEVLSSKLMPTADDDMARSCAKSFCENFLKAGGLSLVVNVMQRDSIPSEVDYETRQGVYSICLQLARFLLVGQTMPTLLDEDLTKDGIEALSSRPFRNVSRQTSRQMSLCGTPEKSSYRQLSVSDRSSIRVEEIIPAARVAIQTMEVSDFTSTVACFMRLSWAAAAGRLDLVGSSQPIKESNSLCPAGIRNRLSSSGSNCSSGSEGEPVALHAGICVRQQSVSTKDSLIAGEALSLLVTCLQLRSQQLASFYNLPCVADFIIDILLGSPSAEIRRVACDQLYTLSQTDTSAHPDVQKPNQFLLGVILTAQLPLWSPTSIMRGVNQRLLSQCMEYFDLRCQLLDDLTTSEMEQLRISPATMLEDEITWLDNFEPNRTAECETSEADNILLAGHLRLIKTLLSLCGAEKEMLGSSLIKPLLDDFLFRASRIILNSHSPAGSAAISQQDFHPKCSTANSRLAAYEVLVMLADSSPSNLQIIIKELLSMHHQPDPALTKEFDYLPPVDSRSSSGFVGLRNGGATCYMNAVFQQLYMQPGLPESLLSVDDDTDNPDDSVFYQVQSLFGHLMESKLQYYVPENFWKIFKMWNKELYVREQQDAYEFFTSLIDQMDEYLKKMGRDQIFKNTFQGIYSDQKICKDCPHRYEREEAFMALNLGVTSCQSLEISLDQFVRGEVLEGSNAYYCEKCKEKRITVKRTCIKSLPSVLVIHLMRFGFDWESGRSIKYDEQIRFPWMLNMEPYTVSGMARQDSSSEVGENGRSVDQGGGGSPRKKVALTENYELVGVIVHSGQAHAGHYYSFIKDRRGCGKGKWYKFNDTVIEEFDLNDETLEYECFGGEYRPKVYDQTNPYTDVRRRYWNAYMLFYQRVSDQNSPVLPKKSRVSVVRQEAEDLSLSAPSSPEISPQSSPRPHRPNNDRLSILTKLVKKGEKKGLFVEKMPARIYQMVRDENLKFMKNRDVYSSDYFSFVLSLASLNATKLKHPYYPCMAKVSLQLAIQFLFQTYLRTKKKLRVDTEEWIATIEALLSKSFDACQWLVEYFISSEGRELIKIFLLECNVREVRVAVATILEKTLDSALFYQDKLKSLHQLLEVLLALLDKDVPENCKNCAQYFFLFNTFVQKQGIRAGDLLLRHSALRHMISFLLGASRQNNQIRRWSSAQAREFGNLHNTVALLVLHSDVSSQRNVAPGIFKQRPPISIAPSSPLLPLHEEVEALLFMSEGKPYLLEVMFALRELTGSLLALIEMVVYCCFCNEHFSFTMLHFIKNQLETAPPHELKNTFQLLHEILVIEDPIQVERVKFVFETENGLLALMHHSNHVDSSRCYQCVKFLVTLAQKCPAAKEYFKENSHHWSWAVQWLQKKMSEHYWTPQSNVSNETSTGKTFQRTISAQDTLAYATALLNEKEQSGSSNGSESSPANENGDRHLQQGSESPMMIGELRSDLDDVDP

O=C(CCl)Nc1cccc2ncccc12
inactive: USP19 -0.114 | USP24 -0.136 | USP25 -0.527 | USP28 -0.917
